According to PubChem BioAssay AID2314 (National Center for Advancing Translational Sciences (NCATS), 2010):
In all, about 300,000 compounds went through this assay and about 37,000 (12%) were called active. Cut-off read from the data, not from the text of the source: active = max response mostly above about 13% (no sharp cut-off); inactive = mostly below about 14%. Only a selection was taken, and actives are over-represented in it overall.

Assay: Cycloheximide Counterscreen for Small Molecule Inhibitors of Shiga Toxin; note: read at 38.3 µM for the half of the compounds with a filed dose; 0% is about no effect
Details: cell reporter, cycloheximide protein synthesis inhibition counterscreen; active compounds read high

Row | SMILES | max response
1 | O=S(=O)(Oc1ccccc1C(=S)N1CCOCC1)c1ccc(Cl)cc1 | -1.08% (inactive)
2 | COc1cc(OC)c(NC(=O)C2CCCN2C(=O)OCc2ccccc2)cc1Cl (stereo unspecified) | -2.36% (inactive)
3 | CNC[C@H](CC1CCCCC1)NC[C@H](NCCC1CCCC1)[C@H](C)O | -3.05% (inactive)
4 | O=C(CN(CC1CCCO1)C(=O)CNS(=O)(=O)c1ccc(Cl)cc1)NCc1ccccc1 (stereo unspecified) | -3.57% (inactive)
5 | Cc1cc(-c2nnc(SCC(=O)Nc3ccc(F)cc3)n2N)n[nH]1 | 0.984% (inactive)
6 | CS(=O)(=O)C1=NN2C(=N)/C(=C\c3ccc(OCCOc4ccccc4)cc3)C(=O)N=C2S1 | 8.57% (inactive)
7 | CCc1ccc(CNC(=O)CCc2nc(-c3cccs3)no2)cc1 | -4.69% (inactive)
8 | CCOC(=O)c1cc2ccccc2n1CC(=O)c1ccccc1 | 1.26% (inactive)
9 | CCCNC(=O)N1CCC(c2ccc3c(c2)OCO3)CC1 | -1.8% (inactive)
10 | CNC(=S)N/N=C1\C2CN3CCN(C2)CC1(c1ccccc1)C3 | 0.185% (inactive)
11 | C=CCn1c(C2CC(=O)N(c3ccc(C)cc3)C2)nc2ccccc21 (stereo unspecified) | -5.17% (inactive)
12 | O=C(NCCN1CCOCC1)c1ccc2c(c1)N(Cc1ccc(Cl)cc1)CCS2 | -1.99% (inactive)
13 | CCCCN(CCCC)CCNC(=O)CN1C(=O)COc2ccc(S(=O)(=O)N3CCOCC3)cc21 | -2.14% (inactive)
14 | COC(=O)c1sc(-c2ccc(C(C)(C)C)cc2)cc1NC(=O)/C=C/C(=O)O | 45.7% (active)
15 | Cc1[nH]c2c(C(=O)N3CCCC(CCC(=O)NCc4ccccc4F)C3)cccc2c1C (stereo unspecified) | 18.9% (active)
16 | CN1C(=O)/C(=C\c2ccc(-c3ccccc3)o2)SC1=S | 9.37% (active)
17 | Cc1ccc(-c2nc(COC(=O)c3c(C)noc3C)cs2)cc1 | 73.1% (active)
18 | CN(C)CCN(C(=O)C1CCCCC1)c1nc2cc3c(cc2s1)OCO3 | 15.2% (inactive)
19 | CCc1ccc(-c2nnn(Cc3nn[nH]n3)n2)cc1 | -4.49% (inactive)
20 | CCOc1ccc(C2C(C#N)=C(N)N(N(C)C)C3=C2C(=O)CCC3)cc1 (stereo unspecified) | 0.68% (inactive)
21 | CCOC(=O)CNc1nc(Cl)nc(Nc2ccc(OC)cc2OC)n1 | -3.67% (inactive)

Row | SMILES | max response
22 | COc1cccc2sc(Nc3nc(C)c(C(C)=O)s3)nc12 | 16.2% (active)
23 | Cc1cc(S(=O)(=O)NC2CCCC2)ccc1-n1cnnn1 | -1.68% (inactive)
24 | CCCNC(=S)N1CCC(NC(=O)c2ccc(OC)cc2)CC1 | -1.83% (inactive)
25 | CCSCc1nc(N)nc(NCCc2ccccc2)n1 | 12.6% (inactive)
26 | Cc1ccc(Cc2cnc(NC(=O)/C(C#N)=C/c3ccc(-c4cccc([N+](=O)[O-])c4)o3)s2)cc1 | -0.479% (inactive)
27 | COc1ccc(C2(O)C(=O)Nc3ccccc32)cc1 (stereo unspecified) | -3.25% (inactive)
28 | CCOc1cccc(-n2nnnc2-c2ccc(OC)cc2)c1 | -3.31% (inactive)
29 | C=CCN1C(=O)C(Cc2cccc(Cl)c2)S/C1=N/N=C/c1ccco1 (stereo unspecified) | 6.81% (inactive)
30 | CC(C)c1ccc(-c2noc(C3CCCN(S(C)(=O)=O)C3)n2)cc1 (stereo unspecified) | 39.9% (active)
31 | Cc1cc([N+](=O)[O-])ccc1NC(=O)c1ccc(NC(=O)C(C)C)cc1 | 5.74% (inactive)
32 | Cc1cc(C)cc(NC(=O)N(C)Cc2ccccc2)c1 | 4.9% (inactive)
33 | O=C(N/C(=C\c1ccc([N+](=O)[O-])cc1)C(=O)N1CCCCC1)c1ccco1 | -1.29% (inactive)
34 | Cc1cnc(NC(=O)CSc2nnc(-c3ccccc3)n2Cc2ccccc2)s1 | -3.18% (inactive)
35 | O=C(CSc1nc(Nc2ccccc2)nc(N2CCOCC2)n1)Nc1cc(Cl)ccc1O | 7.58% (inactive)
36 | Cc1ccc(NC(=O)NC(=O)N(C2CCCCC2)S(=O)(=O)c2ccccc2)cc1 | 40.9% (active)
37 | Fc1ccc2[nH]c3c(N4CCN(Cc5ccc6c(c5)OCO6)CC4)ncnc3c2c1 | -4.86% (inactive)
38 | COC(=O)c1cccc(N(C(=O)CNC(=O)c2cccs2)C(C(=O)NCC2CCCO2)c2ccc(OC)c(OC)c2)c1 (stereo unspecified) | -3.34% (inactive)
39 | c1cnc(Nc2nc(-c3ccc4ccccc4c3)cs2)nc1 | 42.5% (active)
40 | CN(CC(=O)Nc1ccccc1C(F)(F)F)C(=O)Cc1ccccc1F | -1.32% (inactive)
41 | O=C(Nc1ccccc1Cl)c1ccc2nsnc2c1 | 30.7% (active)
42 | CCOC(=O)C1(CCOC)CCN(Cc2ccc(C(=O)OC)cc2)CC1 | 19.1% (active)

Row | SMILES | max response
43 | O=C(CNC(=O)OCc1ccccc1)Oc1cc2oc(=O)cc(-c3ccccc3)c2cc1Cl | 7.2% (inactive)
44 | CCOc1ccc(NC(=O)CCCCCN2C(=O)[C@@H]3Cc4ccccc4CN3C2=O)cc1 | 6.74% (inactive)
45 | O=C(/C=C/c1ccc(F)cc1)NCCNC(=O)/C=C/c1ccc(F)cc1 | -1.57% (inactive)
46 | CC1=C(C(=O)Nc2ccccc2)C(c2cccs2)C(C#N)=C(SCC#N)N1 (stereo unspecified) | -2.44% (inactive)
47 | COC(=O)c1c(C)[nH]c(C(=O)NCCc2ccc(S(N)(=O)=O)cc2)c1C | -10.2% (inactive)
48 | COc1cccc(-c2coc3cc4oc(=O)c(CC(=O)O)c(C)c4cc23)c1 | 7.42% (inactive)
49 | Cc1ccccc1N1CCN(C2CCCN(C(=O)c3cn4c(C)cccc4n3)C2)CC1 (stereo unspecified) | -1.34% (inactive)
50 | CC1CCC(C(C)C)C(=O)/C1=C\c1ccc(NC(=O)CCC(=O)O)cc1 (stereo unspecified) | -5.07% (inactive)
51 | COCCNC(=O)c1ccccc1NS(=O)(=O)c1ccc(C)c([N+](=O)[O-])c1 | -2.35% (inactive)
52 | O=C(C1CCN(S(=O)(=O)Cc2ccccc2)CC1)N1CCCc2ccccc21 | 11.2% (inactive)
53 | Cc1cc(C)c(S(=O)(=O)N2CCOCC2)cc1C | 1.22% (inactive)
54 | COc1ccc(NS(=O)(=O)c2ccc(O)c(C(=O)OCC(=O)NC3CCCCC3)c2)cc1 | 0.885% (inactive)
55 | NC1=NC[C@@H](Cc2ccc(O)cc2)N1CC1CCCCC1 | -4.36% (inactive)
56 | CC(=O)N1CCOc2ccc(S(=O)(=O)N3CCN(c4cccc(C(F)(F)F)c4)CC3)cc21 | -4.21% (inactive)
57 | CCOc1ccc(C2NC(=S)NC3=C2CCc2ccccc23)cc1 (stereo unspecified) | 54.2% (active)
58 | COc1ccc(OC)c(NC(=S)N2CCc3ccccc3C2)c1 | 9.77% (inactive)
59 | COc1ccc(N(C)C(=O)CCS(=O)(=O)c2cccc3nsnc23)cc1 | 3.71% (inactive)
60 | CC(CNc1ccc([N+](=O)[O-])cc1)NC(=O)c1ccccc1Br (stereo unspecified) | -2.28% (inactive)
61 | CCc1ccc(OCC(=O)N(Cc2ccccc2)C2CCS(=O)(=O)C2)cc1 (stereo unspecified) | -3.33% (inactive)
